Results on 8 molecules are retold here after PubChem BioAssay (NCI).

Common to all, as to assay: NCI-60 one-dose screen, 48 h (100 = growth as untreated, 0 = no growth, -100 = all killed)
One assay deals with HCT-15 colon. Particulars: 10 µM unless noted.
Another assay deals with HT29 colon. The settings on record: 10 µM unless noted.
For another assay, the system named is SNB-75 CNS. The settings on record: 10 µM unless noted.
The next assay deals with SNB-19 CNS. The settings on record: 10 µM unless noted.
The next assay deals with U251 CNS. Particulars: 10 µM unless noted.
The test system of a further assay is PC-3 prostate. Particulars: 10 µM unless noted.
A further assay has as its system SK-MEL-5 melanoma. The settings on record: 10 µM unless noted.
For a further assay, the system named is UACC-62 melanoma. Particulars: 10 µM unless noted.
A further assay relates to LOX IMVI melanoma. The settings on record: 10 µM.
The subject of another assay is SK-MEL-28 melanoma. The settings on record: 10 µM unless noted.
For the next assay, the system named is SK-MEL-2 melanoma. Particulars: 10 µM unless noted.
A further assay relates to EKVX NSCLC. The settings on record: 10 µM unless noted.
In another assay the test system is SN12C renal. The settings on record: 10 µM unless noted.
For the next assay, the system named is UO-31 renal. Particulars: 10 µM unless noted.
The subject of the next assay is TK-10 renal. The settings on record: 10 µM unless noted.
In another assay the test system is ACHN renal. The settings on record: 10 µM unless noted.
Another assay relates to CAKI-1 renal. Particulars: 10 µM unless noted.
The subject of a further assay is A498 renal. Particulars: 10 µM unless noted.
In a further assay the test system is CCRF-CEM leukemia. The settings on record: 10 µM unless noted.
For the next assay, the system named is MOLT-4 leukemia. Particulars: 10 µM unless noted.

SMILES strings stand for the structures. This is part of a sample that, as a whole, favours compounds with a hit. Of some 83,000 tested, about 20% had one in any assay.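 48-hour exposure, single concentration, 96-well plates; percent growth endpoint where 0 means no net growth. Active: below 10.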 Unmarked numbers belong to inactive results. Calls of active or inactive are those of the source.

As for `C#C[C@]1(O)CC[C@H]2[C@@H]3CC=C4c5sc(-c6ccc(O)c(O)c6)nc5CC[C@]4(C)[C@H]3CC[C@@]21C`, the growth was -82.2% (active) in the assay with HCT-15 colon; -80.2% (active) with HT29 colon; -81.4% (active) with SNB-75 CNS; -89.4% (active) in the assay with SNB-19 CNS; -94.3% (active) in the assay on U251 CNS; -58.9% (active) with PC-3 prostate. Besides, the growth in the assay on SK-MEL-5 melanoma was -98.4% (active); in the assay on UACC-62 melanoma, -74.7% (active); in the assay on LOX IMVI melanoma, -92.9% (active); in the assay with SK-MEL-28 melanoma, -80.3% (active); in the assay with SK-MEL-2 melanoma, -97.9% (active); in the assay on EKVX NSCLC it was -74.4% (active). Further, the growth in the assay on SN12C renal was -89.5% (active); in the assay with UO-31 renal, -93.8% (active); in the assay on TK-10 renal, -44.9% (active); in the assay on ACHN renal, -88.9% (active); in the assay on CAKI-1 renal it was -51.2% (active); with A498 renal, -88.5% (active). For the same molecule, the growth was -27.9% (active) in the assay on CCRF-CEM leukemia and -48% (active) with MOLT-4 leukemia.
As for `CCCCCCCS(=O)(=O)N1CCCC(C(=O)Nc2nc3ccc(NC(=O)c4ccc(F)c(OC)c4F)cc3s2)C1` (stereo not given), the growth is 59.6% with HCT-15 colon; 60.2% with HT29 colon; 64.7% in the assay on SNB-75 CNS; 31.9% in the assay with SNB-19 CNS; 38.6% in the assay on U251 CNS; 40.3% in the assay on PC-3 prostate. The growth is 55% with SK-MEL-5 melanoma; 52.6% with UACC-62 melanoma; 34% in the assay with LOX IMVI melanoma; 74.2% in the assay on SK-MEL-28 melanoma; 58.9% in the assay with SK-MEL-2 melanoma; 55.7% with EKVX NSCLC. Moreover, the growth in the assay on SN12C renal was 51.3%; in the assay on UO-31 renal, 67.9%; with TK-10 renal, 85.9%; in the assay on ACHN renal it was 53%; in the assay with CAKI-1 renal, 59%; in the assay with A498 renal, 89.4%. Besides, the growth in the assay with CCRF-CEM leukemia was 50.2%; in the assay with MOLT-4 leukemia it was 59.7%.
Take `Cc1ccc(-c2nc(C#N)c(S(=O)(=O)N3CCN(S(=O)(=O)c4ccc(Cl)cc4)CC3)o2)cc1`: the growth in the assay with HCT-15 colon was 103%; in the assay with HT29 colon it was 117%; with SNB-75 CNS, 86.3%; with SNB-19 CNS, 68.9%; in the assay with U251 CNS it was 62.1%; in the assay with PC-3 prostate it was 101%. The growth is 94.4% with SK-MEL-5 melanoma; 83.5% in the assay with UACC-62 melanoma; 0.237% (active) in the assay on LOX IMVI melanoma; 98.7% with SK-MEL-28 melanoma; 95.7% with SK-MEL-2 melanoma; 99% with EKVX NSCLC. The growth with SN12C renal is 93.4%; with UO-31 renal, 97.3%; with TK-10 renal, 117%; in the assay on ACHN renal it was 43.8%; in the assay on CAKI-1 renal, 94.1%; in the assay with A498 renal, 107%. The growth with CCRF-CEM leukemia is 13.1%; with MOLT-4 leukemia, 75.7%.
As to `COc1ccc2oc(=O)c(C3(C)NC(=O)c4c(/C=C/C(=O)OC(C)(C)C)cccc4N3)cc2c1` (stereo not given), the growth in the assay on HCT-15 colon was 32.6%; with HT29 colon it was 39.1%; with SNB-75 CNS, 56.3%; in the assay with SNB-19 CNS it was 50.8%; in the assay on U251 CNS, 48.4%; in the assay on PC-3 prostate, 15.6%. For the same molecule, the growth was -59.8% (active) in the assay with SK-MEL-5 melanoma; 20.4% with UACC-62 melanoma; 49.1% in the assay on LOX IMVI melanoma; 40.6% with SK-MEL-28 melanoma; 7.6% (active) in the assay on SK-MEL-2 melanoma; 37.1% in the assay on EKVX NSCLC. Also, the growth in the assay on SN12C renal is 40.6%; in the assay on UO-31 renal, 25%; in the assay on TK-10 renal, 56.7%; with ACHN renal it was 28.6%; with CAKI-1 renal, 39.9%; in the assay with A498 renal, 57.8%. Also, the figures for the growth in the assay on CCRF-CEM leukemia and in the assay with MOLT-4 leukemia were 32.1% and 18.1%, respectively.
Regarding `COc1ccc(/C=C2\C(=N)N=C(SCc3nc4ccccc4[nH]3)NC2=O)cc1`, the growth with HCT-15 colon was 104%; in the assay on HT29 colon, 116%; in the assay with SNB-75 CNS, 103%; with SNB-19 CNS, 104%; in the assay on U251 CNS it was 101%; with PC-3 prostate, 122%. In addition, the growth was 101% with SK-MEL-5 melanoma; 103% with UACC-62 melanoma; 98.3% with LOX IMVI melanoma; 118% in the assay with SK-MEL-28 melanoma; 114% in the assay on SK-MEL-2 melanoma; 109% with EKVX NSCLC. Besides, the growth was 103% in the assay with SN12C renal; 77.8% with UO-31 renal; 149% in the assay on TK-10 renal; 109% in the assay with ACHN renal; 92.8% with CAKI-1 renal; 119% in the assay with A498 renal. The figures for the growth in the assay on CCRF-CEM leukemia and in the assay with MOLT-4 leukemia were 94.9% and 104%, respectively.
On to `CN(C)c1nc(NCCNS(=O)(=O)c2ccc(C3=Nc4c(N)nc(N)nc4NC(c4ccc(Cl)cc4)C3)cc2)nc(Nc2ccc(F)cc2)n1` (stereo not given), for which the growth in the assay with HCT-15 colon was 32%; in the assay with HT29 colon, -41.4% (active); with SNB-75 CNS it was 53.2%; in the assay with SNB-19 CNS, 34.5%; with U251 CNS, 27.5%; in the assay with PC-3 prostate, 31.3%. For the same molecule, the growth was -48.7% (active) with SK-MEL-5 melanoma; 25.6% in the assay with UACC-62 melanoma; -56.4% (active) in the assay with LOX IMVI melanoma; 38.9% with SK-MEL-28 melanoma; -2.74% (active) with SK-MEL-2 melanoma; 43.3% in the assay on EKVX NSCLC. The growth in the assay on SN12C renal was 47.1%; in the assay with UO-31 renal, 81.1%; with TK-10 renal, 79.6%; in the assay on ACHN renal, 73.8%; with CAKI-1 renal it was 72.4%; in the assay on A498 renal it was 76.5%. The growth with CCRF-CEM leukemia was 14%; in the assay with MOLT-4 leukemia, 7.27% (active).
Consider `COc1ccc(/C=N/NC(=O)Cn2nc(Cc3ccc(OC)cc3)c3onc(C)c3c2=O)cc1`, for which the growth was 70.2% in the assay with HCT-15 colon; 38.1% in the assay with HT29 colon; 26.9% with SNB-75 CNS; 56.3% in the assay on SNB-19 CNS; 54.6% in the assay with U251 CNS; 23.2% with PC-3 prostate. In addition, the growth in the assay on SK-MEL-5 melanoma is 91.6%; with UACC-62 melanoma, 48.5%; in the assay with LOX IMVI melanoma it was 10.6%; with SK-MEL-28 melanoma, 29.8%; in the assay on SK-MEL-2 melanoma it was 78.9%; in the assay with EKVX NSCLC, 61.5%. In addition, the growth in the assay with SN12C renal was 27.5%; in the assay with UO-31 renal, 44.6%; in the assay on TK-10 renal, 79.4%; with ACHN renal it was 12.8%; in the assay on CAKI-1 renal, -27.2% (active); in the assay on A498 renal, 48.1%. For the same molecule, the results for the growth in the assay with CCRF-CEM leukemia and in the assay on MOLT-4 leukemia were 75.5% and 78.7%, respectively.
As to `CCCS(=O)(=O)N1CCCC(C(=O)Nc2nc3ccc(NC(=O)c4ccc(F)c(OC)c4F)cc3s2)C1` (stereo not given), the growth in the assay with HCT-15 colon is 37.1%; in the assay on HT29 colon, 54.2%; with SNB-75 CNS, 64.1%; in the assay on SNB-19 CNS, 63.7%; with U251 CNS, 51.5%; with PC-3 prostate, 37.3%. Further, the growth in the assay with SK-MEL-5 melanoma was -41% (active); in the assay on UACC-62 melanoma it was 45.4%; with LOX IMVI melanoma, 37.6%; in the assay with SK-MEL-28 melanoma, 59.9%; in the assay with SK-MEL-2 melanoma, 49.7%; in the assay with EKVX NSCLC, 39.7%. For the same molecule, the growth with SN12C renal is 65.5%; with UO-31 renal it was 38.8%; in the assay on TK-10 renal it was 75.3%; in the assay with ACHN renal it was 46.7%; in the assay on CAKI-1 renal, 43.2%; in the assay with A498 renal it was 84.3%. Moreover, the values for the growth in the assay on CCRF-CEM leukemia and with MOLT-4 leukemia were 14.9% and 0.124% (active), respectively.
